Test systems include NCI/ADR-RES ovarian; T-47D breast; BT-549 breast; MDA-MB-435 melanoma; SW-620 colon; MCF7 breast; HCT-116 colon; HCC-2998 colon; KM12 colon.
Experiment in all cases: NCI-60 one-dose screen, 48 h (100 = growth as untreated, 0 = no growth, -100 = all killed)
Holding throughout (conditions): 10 µM unless noted

This is part of a sample that, as a whole, favours compounds with a hit. Of some 83,000 tested, about 20% had one in any assay.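 Note: values are percent growth. 100 is the growth of untreated cells, values between 100 and 0 indicate rising inhibition; between -100 and 0 indicates cell death.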 A number with no mark means an inactive call. Activity calls are given as the source filed them. The calls were made as follows: active = growth percent below 10; inactive = the rest.

As for `Cc1ccc(N2COOC3(OOC2)C2CC4CC(C2)CC3C4)cc1`, the growth with NCI/ADR-RES ovarian is 95.6%; with T-47D breast, 82.7%; in the assay with BT-549 breast it was 95.7%; in the assay on MDA-MB-435 melanoma, 93.2%; in the assay on SW-620 colon, 108%; in the assay on MCF7 breast, 77.6%. The growth is 89% in the assay on HCT-116 colon, 107% in the assay on HCC-2998 colon and 90.6% with KM12 colon.

`O=C(Nc1ccc([As]=[As]c2ccc(NC(=O)c3ccccc3)cc2)cc1)c1ccccc1` (configuration not stated): the growth in the assay with NCI/ADR-RES ovarian was -38.6% (active); with T-47D breast, -51.9% (active); in the assay on BT-549 breast it was -90.4% (active); in the assay with MDA-MB-435 melanoma, -77.2% (active); with SW-620 colon it was -67.3% (active); in the assay on MCF7 breast, -57.7% (active). The results for the growth with HCT-116 colon, with HCC-2998 colon and with KM12 colon were -92.4% (active), -80.5% (active) and -80.4% (active), respectively.

Take `CC(=O)O[C@H](C[C@H](C(C)C)N(C)C(=O)[C@@H](NC(=O)[C@H]1CCCCN1C)C(C)C)c1cccc(C(=O)N[C@@H](Cc2ccccc2)C[C@H](C)C(=O)O)n1`: the growth is 8.24% (active) in the assay with NCI/ADR-RES ovarian; 47.7% with T-47D breast; -8.23% (active) in the assay on BT-549 breast; -37.7% (active) in the assay with MDA-MB-435 melanoma; 23.7% with SW-620 colon; 15.9% in the assay on MCF7 breast. In addition, the growth was 2.75% (active) in the assay with HCT-116 colon, 9.77% (active) in the assay on HCC-2998 colon and 4.91% (active) in the assay with KM12 colon.

As to `Cc1ccc(S(=O)(=O)F)cc1C(=O)O`, the growth is 105% in the assay on NCI/ADR-RES ovarian; 91.6% in the assay on T-47D breast; 111% in the assay with BT-549 breast; 86.9% in the assay on MDA-MB-435 melanoma; 109% in the assay on SW-620 colon; 111% in the assay on MCF7 breast. In addition, the growth in the assay with HCT-116 colon was 111%; in the assay on HCC-2998 colon, 108%; with KM12 colon, 109%.

On to `O=c1[nH]cc(N(CCCl)CCCl)c(=O)[nH]1`, for which the growth was 66.3% with NCI/ADR-RES ovarian; 53% in the assay on T-47D breast; 81.5% in the assay on BT-549 breast; 86.5% in the assay on MDA-MB-435 melanoma; 71.8% in the assay with SW-620 colon; 53.1% with MCF7 breast. In addition, the results for the growth in the assay on HCT-116 colon, in the assay with HCC-2998 colon and in the assay with KM12 colon were 78.8%, 61.6% and 86.5%, respectively.

Consider `Nc1ncnc2n[nH]nc12`, for which the growth was 67.7% with NCI/ADR-RES ovarian; 4.78% (active) with T-47D breast; 89.8% in the assay with BT-549 breast; 75.1% with MDA-MB-435 melanoma; 61.5% in the assay with SW-620 colon; 63.2% with MCF7 breast. The growth is 65.1% in the assay on HCT-116 colon, 68.7% with HCC-2998 colon and 70.4% in the assay on KM12 colon.

As to `COc1cc2c(=O)n(C3CCCCCCC3)c3c4cc[nH]c4ncc3c2cc1OC`, the growth was 40.5% in the assay with NCI/ADR-RES ovarian; 39.5% in the assay with T-47D breast; 44.6% in the assay with BT-549 breast; 57.9% in the assay on MDA-MB-435 melanoma; 56.8% with SW-620 colon; 39.1% with MCF7 breast. Further, the growth is 31.5% in the assay with HCT-116 colon, 96.2% in the assay with HCC-2998 colon and 19.1% with KM12 colon.

With `CC(=O)O[C@H]1CC[C@H]2[C@@H]3CC=C4c5nc(-c6ccccc6)sc5CC[C@]4(C)[C@H]3CC[C@]12C`, the growth in the assay with NCI/ADR-RES ovarian was 71.1%; with T-47D breast, 52.4%; with BT-549 breast, 64.8%; in the assay on MDA-MB-435 melanoma, 59.2%; in the assay with SW-620 colon, 55%; with MCF7 breast, 67.7%. Also, the growth in the assay with HCT-116 colon is 51.2%; with HCC-2998 colon, 54%; with KM12 colon, 42.3%.

On to `CCCCCCCCCCCCCCCCCC1OC[C@@H](COC(=O)O[C@@H](C(=O)O[C@H]2C[C@@]3(O)[C@@H](OC(=O)c4ccccc4)[C@@H]4[C@]5(OC(C)=O)CO[C@@H]5C[C@H](O)[C@@]4(C)C(=O)[C@H](OC(C)=O)C(=C2C)C3(C)C)[C@@H](NC(=O)c2ccccc2)c2ccccc2)O1` (some centres not stated), for which the growth in the assay on NCI/ADR-RES ovarian was 106%; with T-47D breast, 51.9%; in the assay with BT-549 breast it was 55.2%; with MDA-MB-435 melanoma it was -41.2% (active); in the assay with SW-620 colon, 45.7%; in the assay with MCF7 breast it was 24.9%. Further, the results for the growth in the assay on HCT-116 colon, with HCC-2998 colon and with KM12 colon were 23.4%, 56.8% and 28.7%, respectively.

For the molecule `COc1cccc2c1c(C(=O)C(=O)Nc1cc(C)no1)cn2Cc1ccc(F)cc1`, the growth in the assay on NCI/ADR-RES ovarian was -0.189% (active); with T-47D breast, 68%; in the assay with BT-549 breast, 25.5%; with MDA-MB-435 melanoma, -34.4% (active); in the assay with SW-620 colon, 15.5%; in the assay with MCF7 breast, 26.9%. For the same molecule, the growth in the assay on HCT-116 colon was 34.4%; in the assay on HCC-2998 colon it was 58.4%; in the assay with KM12 colon, 16.4%.

On to `C[C@@]12CC=C3c4nc(Nc5cccc(O)c5)sc4CC[C@]3(C)[C@H]1CC[C@]1(C)C(=O)CC[C@@H]21`, for which the growth was 78.9% with NCI/ADR-RES ovarian; -8.55% (active) in the assay with T-47D breast; 17.4% in the assay on BT-549 breast; 42.6% in the assay on MDA-MB-435 melanoma; -4.13% (active) with SW-620 colon; -25.9% (active) in the assay on MCF7 breast. The growth in the assay on HCT-116 colon was -23.7% (active); in the assay with HCC-2998 colon, 81.5%; with KM12 colon, 34.7%.

`O=C1C2CC=CCC2C(=O)N1SC(Cl)(Cl)Cl` (configuration not stated): the growth in the assay on NCI/ADR-RES ovarian was 104%; in the assay with T-47D breast it was 46.3%; in the assay with BT-549 breast, 125%; in the assay on MDA-MB-435 melanoma, 126%; in the assay on SW-620 colon it was 8.03% (active); in the assay on MCF7 breast it was 83.3%. Moreover, the values for the growth with HCT-116 colon, with HCC-2998 colon and with KM12 colon were 66.5%, 105% and 103%, respectively.

As for `Clc1cccc(NCOOC2(OOCNc3cccc(Cl)c3)CCCCC2)c1`, the growth in the assay with NCI/ADR-RES ovarian is 36.8%; with T-47D breast, 62%; in the assay on BT-549 breast, 78%; in the assay on MDA-MB-435 melanoma, 78.7%; in the assay on SW-620 colon, 98.8%; with MCF7 breast it was 65.3%. For the same molecule, the values for the growth with HCT-116 colon, in the assay on HCC-2998 colon and with KM12 colon were 61.2%, 95.4% and 51.4%, respectively.

Source of the values: PubChem BioAssay (NCI).
